Only some compounds are listed: those with a hit (about 4.7% of all), similar ones and a draw of the others.
3CLpro inhibitor = SARS-CoV 3CLpro protease inhibitors, primary screen, biochemical, quenched FRET. recombinant SARS-CoV 3CLpro, quenched FRET peptide cleavage. Replicase polyprotein 1ab (Severe acute respiratory syndrome coronavirus), P0C6X7. 0.14% of 290,000 active. inhibition, % at 6 µM; in the data active = inhibition above about 12%
RecA splice inh = Mtb RecA intein splicing inhibitors, primary screen, biochemical, fluorescence, HTS. Protein RecA (Mycobacterium tuberculosis (strain ATCC 25618 / H37Rv)), P9WHJ3. 0.75% of 290,000 active. inhibition, % (test concentration not listed). cell-free RecA intein splicing; in the data active = inhibition above about 30%
CCHF vOTU inh = CCHFV vOTU protease inhibitors, primary screen, biochemical, Pep-AMC substrate, fluorescence; inhibition, % at 11.5 µM; Crimean-Congo hemorrhagic fever virus L polyprotein viral ovarian tumor (vOTU) protease …; 0.55% of 370,000 active
GDH-TPI counter-1 = GDH-TPI coupling enzyme inhibitors, primary screen, artefact control for M. tuberculosis FBA inhibitor project, biochemical, absorbance, full deck; GDH-TPI coupled enzyme counterscreen, NADH absorbance; inhibition, % at 4.8 µM; 1.2% of 360,000 active; AID 588335, 2011
VHR inh abs = VHR1 phosphatase inhibitors, primary screen, biochemical, absorbance, uHTS; inhibition, % at 13.3 µM; 0.52% of 290,000 active; recombinant VHR phosphatase, pNPP absorbance; Dual specificity protein phosphatase 3 (Homo sapiens), P51452; in the data active = inhibition above about 50%
Target sequence (P51452 whole entry, looked up): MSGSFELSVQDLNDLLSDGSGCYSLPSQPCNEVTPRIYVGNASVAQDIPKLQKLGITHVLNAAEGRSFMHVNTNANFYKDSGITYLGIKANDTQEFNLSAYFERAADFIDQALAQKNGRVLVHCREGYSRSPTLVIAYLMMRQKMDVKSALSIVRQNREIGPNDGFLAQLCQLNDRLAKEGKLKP
Mtb FBA inh = Mtb FBA enzyme inhibitors, primary screen, biochemical, fluorescence, strain H37Rv | Fructose-bisphosphate aldolase (Mycobacterium tuberculosis (strain ATCC 25618 / H37Rv)), … | purified M. tuberculosis FBA, fluorescence read-out | inhibition, % at 1 µM | 2.3% of 360,000 active | AID 588726, 2011; in the data active = inhibition above about 27%
Mtb FBA confirm = M. tuberculosis aldolase blockers, biochemical, fluorescence, strain H37Rv, confirmation; 78% of 5,600 active; inhibition, % at 1 µM; shares compounds with Mtb FBA inh; purified M. tuberculosis FBA, fluorescence read-out; in the data active = inhibition above about 27%
GDH-TPI counter-2 = GDH-TPI coupling enzyme inhibitors, artefact control for M. tuberculosis FBA inhibitor project, biochemical, fluorescence, high throughput | shares compounds with Mtb FBA inh | GDH-TPI coupled enzyme counterscreen | inhibition, % at 1 µM | 81% of 5,600 active | AID 652141, 2013; in the data active = inhibition above about 10%
GDH-TPI DR = GDH-TPI coupling enzyme inhibitors, dose response, artefact control for M. tuberculosis FBA inhibitor project, biochemical, fluorescence, IC50. shares compounds with Mtb FBA inh. GDH-TPI coupled enzyme assay, artifact counterscreen. IC50, µM. 79% of 170 active. AID 652145, 2013; call rule not given here
Hits are given with their value; i = inactive; nt = no result shown; + = active, no number. Rule as the data show it, unless noted: active = inhibition above about 30%; inactive = the rest.

SMILES	3CLpro inhibitor	RecA splice inh	CCHF vOTU inh	GDH-TPI counter-1	VHR inh abs	Mtb FBA inh	Mtb FBA confirm	GDH-TPI counter-2	others
CSc1nc(-c2ccco2)nn1C(=O)c1ccc(Cl)cc1	i	nt	nt	nt	i	nt	nt	nt
COc1ccc(CCNc2oc(-c3ccco3)nc2C#N)cc1	i	i	i	i	i	54	145	133
Cc1cccn2c(=O)c3cc(C(=O)NC4CCCC4)sc3nc12	i	i	i	i	i	91.2	66.5	50.9
CCOc1ccc(N(CC(=O)NCCc2ccc(C)cc2)S(=O)(=O)c2c(C)noc2C)cc1	i	i	i	i	i	i	nt	nt
CC(=O)c1ccc(N(C(=O)c2csnn2)C(C(=O)NC2CCCC2)c2ccccc2)cc1 (configuration not stated)	i	i	i	i	i	i	nt	nt
COc1cc2oc(=O)c(CC(=O)N3C[C@H]4C[C@@H](C3)c3cccc(=O)n3C4)c(C)c2cc1Cl	nt	nt	i	i	nt	44.9	35.0	28.3
Cc1cc(C)c2c(N)c(C(=O)c3ccccc3)oc2n1	i	i	i	i	i	i	nt	nt
Cc1ccc(-c2csc(NS(=O)(=O)c3cccc(F)c3)n2)o1	nt	nt	i	i	nt	i	nt	nt
CC(=O)Oc1ccccc1C(=O)Oc1ccccc1C(=O)O	nt	nt	i	i	nt	i	nt	nt
COc1ccc2oc(C(=O)OCC(=O)NC(C)c3ccccc3)c(C)c2c1 (configuration not stated)	i	i	i	i	i	39.1	126.5	85.1
S=C(Nc1cccc2ccccc12)Nc1cccc2ccccc12	nt	nt	i	i	nt	88	96	73
CC(C)c1nc2oc3c(NCCO)ncnc3c2c2c1COC(C)(C)C2	i	i	i	i	i	88	129	99
COc1ccc(C(=O)Nc2nc3ccccc3c(=O)[nH]2)cc1	i	i	i	i	i	i	nt	nt
CC1CCc2c(N3CCC(O)CC3)c(F)cc3c(=O)c(C(=O)O)cn1c23 (configuration not stated)	nt	nt	i	i	nt	i	nt	nt
COCCn1nc2cc(C(=O)NCC34CC5CC(CC(C5)C3)C4)ccc2c1OC	i	i	i	i	i	43.4	+	+
Cc1cccc(NC(=O)c2cccc(N3C(=O)CCC3=O)c2)c1	i	i	i	i	i	i	nt	nt
Cc1ccc(C)c(S(=O)(=O)NCC(c2ccco2)N2CCc3ccccc3C2)c1 (configuration not stated)	nt	i	i	i	nt	73.7	80.9	74.3
CCCC1S/C(=N/N=C/c2cccs2)NC1=O (configuration not stated)	i	i	i	i	i	i	nt	nt
Fc1ccccc1-c1nc(NCC2CC2)nc2ccsc12	nt	nt	i	i	nt	42	100	84
COc1cccc(Cn2c(N)c(C#N)c3nc4ccccc4nc32)c1OC	i	i	i	i	i	i	nt	nt
O=C(Nc1ccccc1)OCCN1C(=O)CCC12CCC(c1ccc(Cl)cc1)CC2 (configuration not stated)	nt	nt	i	nt	nt	nt	nt	nt
CC(C)(C)NC(=O)C1C(c2ccccc2)=Nc2ccccc2N1C(=O)c1ccc(C(F)(F)F)cc1 (configuration not stated)	nt	nt	i	nt	nt	nt	nt	nt
COc1cc(CNC(=O)c2cc(-c3cc(OC)ccc3Cl)n[nH]2)cc(OC)c1	nt	nt	i	i	nt	i	nt	nt
CC1(C)Cc2c(sc(/N=C/N3CCOCC3)c2C#N)C(C)(C)N1	i	i	i	i	i	i	nt	nt
O=C(NCc1ccccc1Cl)C1=CC=CN2CCS(=O)(=O)N=C12	nt	nt	i	i	nt	36	+	+
COc1ccc(NC(=O)CN2C(=O)C(C)Oc3ccccc32)cc1OC (configuration not stated)	i	i	i	i	i	i	nt	nt
COc1cc2c(c3ccccc13)CCCC2=O	nt	nt	i	i	nt	110	116	91
COc1ccc(C2=NN(c3nc(C(=O)O)cs3)C(O)(C(F)(F)F)C2)c(OC)c1 (configuration not stated)	i	i	i	i	i	53	79	61
